Bioassay records: PubChem BioAssay, National Center for Advancing Translational Sciences (NCATS)
This excerpt belongs to a sample that is enriched for hits.
aSyn tox rescue: qHTS of alpha-syn Inhibitors: NCGC Sytravon Library Screen. S. cerevisiae alpha-synuclein toxicity rescue, BacTiter-Glo growth, 24 h. Potency, µM (series often up to 46.1 µM), actives largely listed as activators. actives 0.02% (n = 94,000). AID 1347070, 2019; active means well fitted activation curve with a large enough effect
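Growth restoration measured by BacTiter-Glo luminescence after 24 hr at 30 deg C; alpha-synuclein yeast, raffinose-pregrown to mid-log, were added at OD600=0.02 in galactose medium onto pinned compounds.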
Numbers stand for hits.

Screening Cc1cc(Nc2cccc(C(F)(F)F)c2)nc2ccc(NC(=O)c3cncc(Br)c3)cc12 returned aSyn tox rescue inactive.
Screening Cc1cccc(OCC(=O)Nc2cccc(C(=O)OCc3cc(=O)n4c(C)csc4n3)c2)c1 returned aSyn tox rescue inactive.
`C#CCOc1c(Br)cc(C2C(C(=O)OC)=C(C)NC3=C2C(=O)c2ccccc23)cc1OCC` (centres undefined) gave aSyn tox rescue inactive.
Cc1cccc2sc(N(Cc3cccnc3)C(=O)c3ccco3)nc12 was read as aSyn tox rescue inactive.
For COc1ccc(NC(=O)c2c(NCc3ccc(C)o3)sc3c2CCC(C)C3)cc1 (centres undefined) the results were aSyn tox rescue 14µM.
For O=C(Nc1cc(Cl)cc(Cl)c1)c1ccc(F)c(S(=O)(=O)N2CCc3ccccc32)c1 the results were aSyn tox rescue inactive.
For CCC1CCCCN1CCCNC(=O)c1ccc2c(c1)sc1nc(-c3ccc(F)cc3)cn12 (centres undefined) the results were aSyn tox rescue inactive.
Screening COc1cccc(C(=O)N2CCC(N3CCN(Cc4ccc(F)cc4)C(=O)C3=O)CC2)c1 returned aSyn tox rescue inactive.
For CCOc1ccc(-c2cn3c(n2)sc2cc(C(=O)NCCCc4ccccc4)ccc23)cc1 the results were aSyn tox rescue inactive.
For CCc1ccc(NC(=O)c2ccc(Cn3nc(N4CCN(c5ccccc5)CC4)ccc3=O)o2)cc1 the results were aSyn tox rescue inactive.
For COc1ccc(CNCc2c(C(=O)O)n(Cc3ccc(F)cc3)c3cc(C)ccc23)cc1OC the results were aSyn tox rescue inactive.
For CCOC(=O)c1cnc2c(OC)cccc2c1Nc1cccc(O)c1 the results were aSyn tox rescue inactive.
Screening CCOC(=O)c1c(Nc2ccc(OCC)cc2)nnc(-c2ccccc2)c1-c1ccccc1 returned aSyn tox rescue inactive.
For Cc1ccc(CNS(=O)(=O)c2c(C)nc3sc(C)cn3c2=O)cc1 the results were aSyn tox rescue inactive.
Screening Cc1cccc2sc(N(Cc3cccnc3)C(=O)CCc3ccccc3)nc12 returned aSyn tox rescue inactive.
Cc1c(Cl)ccc2sc(N3CCN(C(=O)C(C)C)CC3)nc12 was read as aSyn tox rescue inactive.
`COc1ccccc1Nc1cc(C)nc2nc(-c3ccccc3)nn12` gave aSyn tox rescue inactive.
Screening O=C(CC1N=C2c3ccccc3N=C(SCc3ccccc3Cl)N2C1=O)NCc1cccs1 (centres undefined) returned aSyn tox rescue inactive.
`CCN(C(=O)c1cn(-c2ccc(OC)cc2)c(=O)c2ccccc12)c1cccc(Cl)c1` gave aSyn tox rescue inactive.
Screening Cc1cc(C)c2nc(N(Cc3cccnc3)C(=O)Cc3ccccc3)sc2c1 returned aSyn tox rescue 13µM.
Screening O=S(=O)(c1ccc(F)cc1)N1CCC(Oc2cccc(C(F)(F)F)c2)CC1 returned aSyn tox rescue inactive.
Cc1cc(C)c2nc(N(Cc3cccnc3)C(=O)c3cccs3)sc2c1 was read as aSyn tox rescue inactive.
`CN1CCc2c(sc3c2C(=O)NC(c2ccc(C(C)(C)C)cc2)N3)C1` (centres undefined) gave aSyn tox rescue inactive.
For Cc1ccc2nc(N(Cc3cccnc3)C(=O)Cc3ccccc3)sc2c1 the results were aSyn tox rescue inactive.
`CC(=O)N1CCc2c(sc3c2c(=O)n(Cc2ccccc2)c(=O)n3CC(=O)Nc2ccc(C)c(F)c2)C1` gave aSyn tox rescue inactive.
For Cc1ccc(/C=C(\C#N)c2nc3ccccc3c(=O)[nH]2)cc1 the results were aSyn tox rescue inactive.
Cc1cccc2sc(N(Cc3cccnc3)C(=O)Cc3ccccc3)nc12 was read as aSyn tox rescue 10µM.
For O=C(CSc1nc2c([nH]c3ccccc32)c(=O)n1-c1ccccc1F)Nc1cccc(C(F)(F)F)c1 the results were aSyn tox rescue inactive.
Screening COc1ccc(C(=O)N2CCN(c3nc4c(C)c(Cl)ccc4s3)CC2)c(OC)c1 returned aSyn tox rescue 16µM.
For CC(C)(C)OC(=O)N1CCC(c2c(C(=O)N3CCN(c4ccccn4)CC3)cnn2-c2ccccc2Cl)CC1 the results were aSyn tox rescue inactive.
Cc1ccc(OCCn2cc(C(=O)C3CCCCC3)c3ccccc32)cc1 was read as aSyn tox rescue inactive.
For CCOc1ccc(C2CC(=O)Nc3nc(SCc4ccccc4C)[nH]c(=O)c32)cc1OC (centres undefined) the results were aSyn tox rescue inactive.
Screening CCOc1ccc(NC(=O)c2c(NCc3ccc(C)o3)sc3c2CCCCC3)cc1 returned aSyn tox rescue inactive.
For COc1cccc(NS(=O)(=O)c2ccc3[nH]cc(C(=O)NC4CCCCC4)c(=O)c3c2)c1 the results were aSyn tox rescue inactive.
For CN(Cc1ccccc1)S(=O)(=O)c1cc(Br)cc2c1N(C(=O)C1CC1)CC2 the results were aSyn tox rescue inactive.
`COc1cc(NC(=O)c2ccc(-c3nc(CSc4ccccc4)c(C)o3)cc2)cc(OC)c1` gave aSyn tox rescue inactive.
For C=Cc1ccc(Cn2c(C(=O)O)c(CNCc3ccccc3)c3ccc(C)cc32)cc1 the results were aSyn tox rescue inactive.
COc1ccc(NS(=O)(=O)c2ccc3[nH]c(=O)ccc3c2)cc1OC was read as aSyn tox rescue inactive.
N#Cc1c[nH]n2c(NC3CCCCC3)c(-c3ccc(F)cc3)nc12 was read as aSyn tox rescue inactive.
`Cn1c(/C(C#N)=C/c2ccc(C(F)(F)F)cc2)nc2ccccc21` gave aSyn tox rescue 2.5µM.
Screening COc1ccccc1NC(=O)c1c(NCc2ccc(C)o2)sc2c1CCC(C)C2 (centres undefined) returned aSyn tox rescue inactive.
For O=C(CN1C(=O)C2(SCC(=O)N2c2cccc(F)c2)c2ccccc21)NCCc1ccccc1 (centres undefined) the results were aSyn tox rescue inactive.
CCOC(=O)c1ccc(NC(=O)c2noc3c2CCCC3)cc1 was read as aSyn tox rescue inactive.
Screening CCOc1ccc(-c2cn3c(n2)sc2cc(C(=O)NCCC4=CCCCC4)ccc23)cc1 returned aSyn tox rescue inactive.
Cc1ccc(Oc2nc3ccccn3c(=O)c2/C=C(\C#N)c2nc3ccccc3s2)c(C)c1 was read as aSyn tox rescue inactive.
CCc1ccccc1N1CC(c2nc3ccccc3n2CCOc2ccc(Cl)c(C)c2)CC1=O (centres undefined) was read as aSyn tox rescue inactive.
Cc1ccc(Cl)cc1NC(=O)c1sc2nc(-c3ccccc3)cn2c1C was read as aSyn tox rescue inactive.
For O=C(Nc1ccc(Oc2ccccc2)cc1)C1CCN(S(=O)(=O)c2ccccc2)CC1 the results were aSyn tox rescue inactive.
COc1ccccc1-c1noc(-c2ccc(NC3CCCC3)c([N+](=O)[O-])c2)n1 was read as aSyn tox rescue inactive.
Screening COc1cccc(-n2c(-c3ccco3)nc3c(cnn3-c3ccccc3C)c2=O)c1 returned aSyn tox rescue inactive.
`O=C(NCc1ccccc1F)C1CCN(c2nn3cc(-c4ccc(F)cc4)nc3s2)CC1` gave aSyn tox rescue inactive.
For CCCc1cc(N2CCN(c3ccccc3F)CC2)n2cnnc2n1 the results were aSyn tox rescue inactive.
For O=C(CSc1nccn1-c1ccc(Cl)cc1)Nc1cccc2ccccc12 the results were aSyn tox rescue inactive.
`CCCCCSc1nnc2c(n1)OC(c1ccc(C)s1)N(C(C)=O)c1ccccc1-2` (centres undefined) gave aSyn tox rescue inactive.
Screening COc1cc2[nH]c(=O)n(CCCCCC(=O)N3CCN(c4ccc(Cl)cc4)CC3)c(=O)c2cc1OC returned aSyn tox rescue inactive.
Screening Cc1cccc(N2CCN(C(=O)c3cnn(-c4ccc(F)cc4F)c3C3CCN(C(=O)OC(C)(C)C)CC3)CC2)c1C returned aSyn tox rescue inactive.
